According to PubChem BioAssay (NCI):
Compounds without any hit were thinned out: in the full panel of roughly 83,000, 20% have a hit.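 For each line, cells grew in 96-well plates with the test compound present at a single concentration for 48 hours.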 Values without a mark were called inactive. Active and inactive are the calls of the source. Rule for the calls: active = growth percent below 10; inactive = the rest.

Legend:
Test in all cases: NCI-60 one-dose screen, 48 h (100 = growth as untreated, 0 = no growth, -100 = all killed)
Conditions in all cases: 10 µM unless noted
NCI-H23 lung = system: NCI-H23 lung
NCI-H226 lung = system: NCI-H226 lung
NCI-H322M lung = system: NCI-H322M lung
HOP-62 NSCLC = system: HOP-62 NSCLC
NCI-H460 lung = system: NCI-H460 lung
NCI-H522 lung = system: NCI-H522 lung
A549/ATCC NSCLC = system: A549/ATCC NSCLC
786-0 renal = system: 786-0 renal
COLO 205 colon = system: COLO 205 colon

SMILES	growth (NCI-H23 lung)	growth (NCI-H226 lung)	growth (NCI-H322M lung)	growth (HOP-62 NSCLC)	growth (NCI-H460 lung)	growth (NCI-H522 lung)	growth (A549/ATCC NSCLC)	growth (786-0 renal)	growth (COLO 205 colon)
Cc1ncsc1-c1ccc(CNC(=O)[C@@H]2C[C@@H](O)CN2C(=O)[C@@H](NC(=O)C2(F)CC2)C(C)(C)C)c(OCCOCCOCCOCCOc2nc(Nc3cc(S(C)(=O)=O)ccc3N[C@@H](c3cccc4c3OC(F)(F)O4)c3ncccc3Cl)nc(N3CCNCC3)n2)c1	85.3%	71.5%	82.3%	90.6%	87.3%	100%	103%	97.7%	89.8%
COc1ccc(-c2ccnc(SCc3cc4cc(OC)ccc4[nH]c3=O)n2)cc1	25.8%	39.4%	48.1%	34.7%	14.9%	11.8%	20.2%	44.1%	15.7%
O=c1oc2ccccc2cc1-c1csc(N=Nc2c(O)[nH]c3ccc(Cl)cc23)n1	98.7%	98.3%	114%	101%	109%	98.7%	102%	86.3%	136%
O=C1CC(Sc2n[nH]c(-c3ccncc3)n2)C(=O)N1c1ccc(Br)cc1 (configuration not stated)	104%	117%	104%	98.9%	117%	-33.6% (active)	106%	106%	116%
CCCSc1nc(Nc2ccc(S(N)(=O)=O)cc2)c(C#N)c(-c2ccc(Cl)cc2)n1	31.4%	-2.08% (active)	21.9%	-2.6% (active)	28.6%	16.6%	16.3%	-69.7% (active)	46.8%
CN(C)c1nc(NCCNS(=O)(=O)c2ccc(C3=Nc4c(N)nc(N)nc4NC(c4ccc(F)cc4)C3)cc2)nc(Nc2ccc(F)cc2)n1 (configuration not stated)	64.5%	53%	63.3%	72.4%	21.7%	42.1%	66.3%	30.2%	37.9%
O=C(Cn1c2c(sc1=O)[C@H]1[C@@H](O)[C@@H](O)[C@H](O)[C@@H]1CS2)N1CCOCC1	105%	101%	107%	92.7%	106%	91.7%	106%	98.7%	116%
Cc1ccc(/C=C/c2n(Cc3ccc4ccccc4c3)c3ccccc3[n+]2Cc2ccc3ccccc3c2)cc1	-92.4% (active)	-27.4% (active)	-98.4% (active)	-58.2% (active)	-77.4% (active)	-82.5% (active)	-53.4% (active)	-51.6% (active)	-64.8% (active)
CCCCCCn1c(O)c(N=Nc2nc(-c3cc4ccccc4oc3=O)cs2)c2ccccc21	-20.9% (active)	67.8%	53.1%	39.9%	5.99% (active)	-21.8% (active)	-16.6% (active)	-64.8% (active)	4.61% (active)
Cc1nc(Nc2ncc(C(=O)Nc3c(C)cccc3Cl)s2)cc(N2CCN(CCCNC(=O)COc3ccc(C4CCC(=O)NC4=O)cc3)CC2)n1 (configuration not stated)	68.8%	68.5%	20.8%	35.4%	95.8%	17%	33.4%	14.4%	10.3%
COc1ccc2[nH]c(=O)c(CSc3nccc(-c4ccc(OC)c(OC)c4)n3)cc2c1	35.4%	-13.2% (active)	40.6%	0.29% (active)	18.1%	-17.4% (active)	18.3%	30.4%	36.5%
O=C(N1c2ccccc2Sc2ccccc21)n1ccc2cccnc21	77.9%	81%	74.7%	77.5%	48.7%	56.3%	75.8%	77.4%	62.8%
N/C(=N\c1nc2ccccc2s1)NC(=O)Nc1c(Cl)cccc1Cl	31.9%	67.2%	68.2%	58.7%	17.8%	-19.3% (active)	38.8%	52.5%	46.2%
CC1(c2cc3cc(Br)ccc3oc2=O)NC(=O)c2c(/C=C/C(=O)OC3CC4CCC3(C)C4(C)C)cccc2N1 (configuration not stated)	79.1%	75.9%	81.2%	92.5%	73.6%	68.3%	54.6%	91.5%	88.7%
COc1ccc(-c2nc3cc(C)ccc3n2CC(=O)N=Nc2c(O)[nH]c3ccc(Br)cc23)cc1	-45.5% (active)	-13.4% (active)	14.2%	-49.7% (active)	8.15% (active)	25%	-68.6% (active)	25.6%	-47.2% (active)
CC12CC[C@@H]3[C@]4(C)COC(c5cn[nH]c5-c5ccc(Br)cc5)O[C@@H]4CC[C@@]3(C)[C@@H]1CC(C1=CCOC1=O)O2 (some centres not stated)	57.3%	59.7%	66.1%	79.5%	35.4%	37.4%	35.5%	62.3%	39%
COc1ccc2c(c1)c(-c1cc3nc(-c4cn(C)c5ncccc45)cc(N)n3n1)cn2C	0.244% (active)	-16.6% (active)	-8.29% (active)	-25.8% (active)	-25.5% (active)	-78.4% (active)	-30.6% (active)	-92% (active)	-74.1% (active)
O=C(CN1C(=O)/C(=C/c2ccccc2Cl)SC1=S)N1CCOCC1	98%	77.9%	95.3%	116%	107%	-74.8% (active)	97.8%	80.4%	100%
Cc1ccc(C(=O)NN2C(=O)/C(=C/C=C/c3ccc([N+](=O)[O-])o3)SC2=S)cc1	-84% (active)	-95.6% (active)	-76.9% (active)	-70% (active)	-57.6% (active)	-90.7% (active)	-76.5% (active)	-86% (active)	-83.9% (active)
O=C(Cn1nc(-c2ccccc2)ccc1=O)N/N=C/c1ccc(N2CCOCC2)cc1	100%	89.7%	106%	96%	99.5%	89.4%	94.9%	97.7%	113%
OCC1(CCCc2ccccc2)CCCN(c2nccc3ccccc23)C1 (configuration not stated)	14.9%	37.7%	82.5%	72.6%	34%	22.9%	39.7%	45.4%	10.4%
COc1ccc(-c2ccc(SCC(=O)NCCc3ccc(S(N)(=O)=O)cc3)nn2)cc1	64.2%	77%	96.2%	81.3%	107%	70%	86.6%	85.8%	95.4%
Cn1cc(-c2cc3nc(-c4cn(C)c5ncc(Br)cc45)cc(N)n3n2)c2cc(Cl)ccc21	-77% (active)	-40.8% (active)	-73.1% (active)	-78.1% (active)	-69.9% (active)	-79.8% (active)	-75.2% (active)	-65.3% (active)	-77.6% (active)
O=c1[nH]c(=O)c2c(-c3cc4ccccc4oc3=O)ccnc2[nH]1	61.3%	74.8%	97%	26.4%	88.8%	68.5%	91.9%	43.9%	108%
COc1ccc(-c2nc3cc(C)ccc3n2CC(=O)N=Nc2c(O)[nH]c3ccc(OC)cc23)cc1	-65.1% (active)	-66.6% (active)	-4.47% (active)	-70.5% (active)	-48% (active)	-40.9% (active)	-49.7% (active)	-69.3% (active)	-68.2% (active)
COc1ccc(-c2ccnc(SCc3cc4ccccc4[nH]c3=O)n2)cc1OC	15.6%	-23.1% (active)	-51.5% (active)	-53.5% (active)	8.25% (active)	-21.2% (active)	11.7%	-25.4% (active)	4.51% (active)
Cn1cc(-c2cc3nc(-c4cn(C)c5ncccc45)cc(N)n3n2)c2ccccc21	55.6%	-21.6% (active)	37%	-13.6% (active)	3.16% (active)	-4.18% (active)	15.2%	-52.9% (active)	3.03% (active)
CC(=O)/C=C/c1cccc2c1C(=O)NC(C)(c1cc3cc(Br)ccc3oc1=O)N2 (configuration not stated)	17.9%	34.3%	52.5%	50%	51.9%	26.8%	55.1%	33.2%	79.6%
